Source: PubChem BioAssay (several laboratories)
Compounds with a hit are over-represented: about 4.2% of the library has one in this group of screens.
Mtb betalactam: beta-lactam sensitization of Mtb H37Rv | AID 434955 | M. tuberculosis H37Rv growth with meropenem, percent inhibition | 0.27% of 330,000 active | inhibition, % at 25 µM; call rule not given here;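 note: growth measured after seven days incubation then overnight dye step; 0% = bacteria only wells and 100% = bacteria with antibiotic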
GDH-TPI counter: counter-screen for M. tuberculosis FBA inhibitors: GDH-TPI coupled enzymes. inhibition, % at 4.8 µM. 1.2% of 360,000 active. GDH-TPI coupled enzyme counterscreen, NADH absorbance;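 note: 0% = DMSO wells and 100% = wells lacking the enzyme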
RecA splice inh: inhibitors of M. tuberculosis RecA intein splicing | P9WHJ3 | cell-free RecA intein splicing, fluorescence | inhibition, % (concentration not given with the values) | 0.75% of 290,000 active; in the data active = inhibition above about 30%; inconclusive = no clear call, values can overlap the other calls;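 note: 0% = vehicle wells and 100% = reference inhibitor control wells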
Mtb FBA inh: inhibits M. tuberculosis FBA enzyme; inhibition, % at 1 µM; P9WQA3; 2.3% of 360,000 active; purified M. tuberculosis FBA, fluorescence read-out; AID 588726; in the data active = inhibition above about 27%;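 note: 0% = vehicle and 100% = reference inhibitor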
Target sequence (P9WQA3 whole entry, looked up): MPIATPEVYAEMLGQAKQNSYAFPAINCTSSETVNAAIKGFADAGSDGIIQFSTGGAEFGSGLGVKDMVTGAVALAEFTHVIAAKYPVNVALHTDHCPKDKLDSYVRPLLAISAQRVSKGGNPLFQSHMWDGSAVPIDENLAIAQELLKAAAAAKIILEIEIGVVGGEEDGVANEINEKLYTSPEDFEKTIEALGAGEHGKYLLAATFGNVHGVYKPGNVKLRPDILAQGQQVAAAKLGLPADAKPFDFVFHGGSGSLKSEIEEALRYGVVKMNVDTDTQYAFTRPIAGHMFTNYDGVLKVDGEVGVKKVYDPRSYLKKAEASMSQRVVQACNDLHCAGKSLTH
CCHFV vOTU inh: CCHFV vOTU protease inhibition; inhibition, % at 11.5 µM; 0.55% of 370,000 active; AID 651958; Pep-AMC fluorescence; note: 0% = vehicle wells with enzyme and 100% = no enzyme wells
Numbers without * were called inactive; ? = inconclusive; / = no result given; + = active, no number. Cut-off read from the data, not from the text of the source, unless noted: active = inhibition above about 30%; inactive = the rest.

SMILES	Mtb betalactam	GDH-TPI counter	RecA splice inh	Mtb FBA inh	CCHFV vOTU inh
COc1ccc(S(=O)(=O)NC(N)=NCCc2ccccc2OC)cc1	-1	-4	5	191*	5
CCOCCC(=O)Nc1ccc2c(c1)c(=O)n(C)n2Cc1cccc(C(F)(F)F)c1	/	10	/	177*	-146
CCOc1ccc(-n2c(SCC(=O)Nc3cc4oc5ccccc5c4cc3OC)nnc2-c2cccc(Cl)c2)cc1	/	/	/	/	17
N#Cc1c(C(F)(F)F)cc(-c2ccc(F)cc2)[nH]c1=O	-1	7	-11	142*	-109
Cc1ccccc1NC(=O)C1CCCN1S(=O)(=O)c1cccnc1 (configuration not stated)	/	/	/	/	-2
COc1ccccc1N(C(=O)c1snc(C(N)=O)c1N)C(C(=O)NC1CCCCC1)c1cccc(OC)c1OC (configuration not stated)	60	16	5	11	4
COc1ccc(C)c2sc(N(CCN(C)C)C(=O)/C=C/c3cccs3)nc12	98	31*	0	0	21
COc1cc(/C=C(\C#N)C(N)=O)ccc1OCc1c(C)no[n+]1[O-]	-2	31*	1	0	1
COc1cc2c(cc1OC)C(c1cc3cc4c(cc3[nH]c1=O)OCO4)N(C(=O)C1CC1)CC2 (configuration not stated)	11	38*	-2	11	-19
N#Cc1c(-c2ccccc2)cc(-c2ccc(O)cc2)nc1N	42	23	/	17	-17
N#C/C(=C/c1ccc(Br)o1)C(N)=S	-1	/	1	/	/
CC(C)(C)c1cc[n+](-c2[nH]c(=O)sc2/C=N/NC(=O)c2ccccc2[O-])cc1	0	22	-1	-3	10
COCCCn1c(C(=O)N2CC(C)OC(C)C2)cc2c(=O)n3ccccc3nc21 (configuration not stated)	-2	18	-106	+	-359
N#Cc1ccc(-c2cccc3nccn23)cc1	/	4	/	178*	-204
CCOC(=O)/C(C#N)=N/Nc1ccc(S(=O)(=O)Nc2cc(OC)nc(OC)n2)cc1	0	38*	0	-8	1
COc1ccc(/C=C2\CC3(OC(=O)C4CCCCC4)CCCN2C3)cc1 (configuration not stated)	/	/	/	/	7
O=C(NCC1CCCN(C(=O)Cc2ccccc2Cl)C1)c1ccc(F)cc1 (configuration not stated)	-4	3	2	2	-7
CCCCN(Cc1cc2cc(OC)ccc2[nH]c1=O)C(=O)c1ccccn1	0	17	2	22	0
Cc1cccn2c(=O)c(C(=O)NCCCN3CC(C)CC(C)C3)c(O)nc12 (configuration not stated)	-12	11	-2	1	-9
Cc1occc(=O)c1OCc1c(F)cccc1Cl	-7	-8	-2	-2	7
O=S1(=O)c2ccc(N3CC[C@@H](O)C3)cc2O[C@@H]2CCN1C2	/	/	/	/	3
COC(=O)C1=C(C)N(C)C(=NCc2cc(OC)c(OC)c(OC)c2)NC1c1ccc(Cl)cc1 (configuration not stated)	/	/	/	/	2
COC(=O)c1c(C(=O)OC)c2c(-c3ccccc3)cc3cccc1n32	/	15	/	121*	-54
Nc1ccc2nc(-c3ccccc3)[nH]c2c1	-7	21	-5	+	-319
CC(=NCc1cccc(Cl)c1)c1nc(-c2ccco2)oc1O	7	34*	-1	-3	13
SMILES	Mtb betalactam	GDH-TPI counter	RecA splice inh	Mtb FBA inh	CCHFV vOTU inh
O=C(CCc1ccccc1)N[C@H]1/C(=N/O)CCC[C@]12C(=O)N(Cc1ccccc1)c1ccccc12	/	/	/	/	10
CN(C)/C=C/c1onc(-c2c(F)cccc2Cl)c1C#N	5	31*	1	-2	13
CCOCCCNC(=O)/C(C#N)=C/c1cc(Br)c(O)c(Br)c1	/	44*	-9	3	/
COc1ccc(N2CCN(CCNS(=O)(=O)c3ccccc3[N+](=O)[O-])CC2)cc1	/	/	/	/	0
COC(=O)[C@]12C[C@H](CC(=O)NCCCCc3ccccc3)C(=O)N(Cc3ccco3)C1=C[C@H](COCc1ccccc1)O[C@@H]2C	/	/	/	/	9
Cc1sc2ncnc(N/N=C/c3ccccc3O)c2c1C	91	35*	-5	0	16
